Screens from PubChem BioAssay.
Shown are actives, neighbours in structure and some others; about 19% of the full set was active somewhere.
TDP1 cell noCPT: qHTS for Inhibitors of human tyrosyl-DNA phosphodiesterase 1 (TDP1): qHTS in cells in absence of CPT | DT40 Tdp1-/- hTDP1 cells, no CPT, ATP luminescence, 48 h | Potency, µM (doses to about 46.2 µM), for inactives: top-dose activity change, negative = growth inhibition, actives largely listed as inhibitors | 420,000 compounds, 15% hits; note: potency is the fitted concentration of half-maximal effect; nearly all actives have a fitted effect of over 55% in size
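Readout: luminescence from CellTiter-Glo after 30 min in the dark at RT. Cells: DT40 Tdp1-/- with stable hTDP1, 400/well. Exposure: compounds alone, ≥48 hr, 37 °C.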
HT1080 IDH1KD tx: qHTS for induction of synthetic lethality in tumor cells producing 2HG: qHTS for the HT-1080-IDH1KD cell line | HT-1080 IDH1 knockdown viability, ATP luminescence, 48 h | Potency, µM (series often up to 46.1 µM), without a hit: at the highest dose activity, negative = toxicity, actives largely listed as cytotoxic | 360,000 compounds, 2% hits;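 note: potency is the fitted concentration of half-maximal effect; 0% = DMSO wells and -100% = cell-free medium wells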
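Viability of IDH1-knockdown HT-1080 fibrosarcoma cells was assessed by CellTiter-Glo after 48 h at 37 °C with titrated compound; concentration-effect curves were classified by fit quality and response size.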
IL1B secr inh: qHTS for Inhibitors of Inflammasome Signaling: IL-1-beta AlphaLISA Primary Screen; 360,000 compounds, 4.7% hits; activity change, % at 57.5 µM; AID 743279, 2014; THP-1 LPS/ATP IL-1B secretion, AlphaLISA, 16 h; hits give low values; in the data active = activity change below about -50%; inconclusive = mostly about -30% to -49%
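THP-1 cells pretreated 1 hr with compounds (up to 57.5 uM final), then stimulated with LPS (250 ng/mL final) plus ATP (1.25 mM final); secreted IL-1B measured by AlphaLISA after 16 hr, decreased signal indicating inhibition.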
HT1080NT lethal: qHTS for induction of synthetic lethality in tumor cells producing 2HG: qHTS for the HT-1080-NT fibrosarcoma cell line | Potency, µM (doses to about 46.1 µM), for inactives: at the top dose activity, negative = less viability, most hits filed as cytotoxic | 360,000 compounds, 1.6% hits | HT-1080-NT fibrosarcoma viability, CellTiter-Glo ATP luminescence, 48 h | AID 686970, 2013;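 note: NT is the 2HG producing partner of a matched IDH1 knockdown line; potency is the fitted concentration of half-maximal effect; 0% = DMSO-treated cells and -100% = media-only wells without cells; nearly all actives have a fitted effect of over 55% in size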
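Fibrosarcoma NT cells, 750 per well in 5% FBS RPMI, were exposed to compound for 48 hours. Viability: CellTiter-Glo luminescence.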
uPA generation: qHTS for Inhibitors of Cell Surface uPA Generation; Potency, µM (highest dose often 38.3 µM), for inactives: at the top dose activity change, negative = inhibition, actives largely listed as inhibitors; cell surface uPA generation assay, qHTS; 330,000 compounds, 0.31% hits; AID 540303, 2011; active = well fitted inhibition curve with a large enough effect; inconclusive = small, poorly fitted or top-dose-only effect; inactive = no such curve, though single readings can be large or run the other way; tested in mouse RAW 264.7 cells; note: potency is the fitted concentration of half-maximal effect; nearly all actives have a fitted effect of over 55% in size
TDP1 cell CPT: qHTS for Inhibitors of human tyrosyl-DNA phosphodiesterase 1 (TDP1): qHTS in cells in presence of CPT; chicken DT40 Tdp1-/-;hTDP1 cells + 20 nM CPT, ATP luminescence, 48 h; Potency, µM (doses to about 46.2 µM), for inactives: top-dose activity change, negative = growth inhibition, most hits filed as inhibitors; 420,000 compounds, 12% hits; AID 686979, 2013; note: potency is the fitted concentration of half-maximal effect; nearly all actives have a fitted effect of over 55% in size
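Chicken DT40 Tdp1-/- cells complemented with human TDP1, 400 cells/well, exposed to compounds plus 20 nM camptothecin for at least 48 h at 37 C; viability read as ATP content by CellTiter-Glo luminescence.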
* marks the source's active call; other numbers are inactive results; ? = inconclusive; nt = no result given; [ ] = remark or other dose. Unless noted, calls come from the whole dose curve; as a rule, active = well fitted curve in the direction sought with a large enough effect; inconclusive = small, poorly fitted or top-dose-only effect, or another doubt; inactive = no such curve, though single readings can be large; an effect the other way counts as inactive or inconclusive. Unless noted, % is set by controls: 0 for no effect and ±100 for the full control effect.

SMILES | TDP1 cell noCPT | HT1080 IDH1KD tx | IL1B secr inh | HT1080NT lethal | uPA generation | TDP1 cell CPT
COc1cc(-c2nnc(SCc3c(F)cccc3Cl)o2)cc(OC)c1OC | 26µM* | -11% | -58* | -7% | -3% | ?
O=C(CO/N=C\c1ccccc1)Nc1ccccc1C(=O)N1CCOCC1 | ? | -2% | 3 | 7% | 4% | ?
COc1ccc(-n2c(SCc3nc(-c4ccc(C)cc4)no3)nnc2-c2ccncc2)cc1 | -40% | nt | nt | nt | nt | -19%
COc1cccc(C(=O)Nc2ccc(Cl)c(-c3nc4ccccc4[nH]3)c2)c1 | 6.5µM* | nt | nt | nt | nt | ?
Fc1ccc(/C=C2\CCCC3=C2Nc2ncnn2C3c2ccc(F)cc2)cc1 (stereo not given) | 18µM* | 6.5µM* | -122* | 7.3µM* | -19% | 15µM*
Cc1ccc(C(=O)O)cc1NC1(c2ccccc2)C(=O)c2ccccc2C1=O | 4% | nt | nt | nt | nt | 2%
CCN(CC)C(=O)c1ccc(S(=O)(=O)N2CCC(c3nc4ccccc4s3)CC2)cc1 | 10µM* | -16%[9.24 µM] | ? | ? | -3% | 7.3µM*
CC1=CC(C)(C)N=C(Nc2nc(C)c3cc(C)cc(C)c3n2)N1 | 16µM* | -4% | -95* | -4% | ? | 15µM*
COC(=O)c1ccc(COc2ccccc2/C=C(\C#N)C(=O)Nc2c(C)cccc2C)cc1 | 13µM* | 18µM* | -79* | 18µM* | -7% | 13µM*
Cc1nc(-c2ccccc2)sc1C(=O)Nc1ccccc1F | -21% | -3% | -14 | -16% | 2% | -1%
COc1ccc(NC(=O)CCc2nc3c(C)nn(-c4ccc(C)cc4)c3n(C)c2=O)c(OC)c1 | -19% | nt | nt | nt | nt | -5%
Cc1ccc(-c2csc(=Nc3cccnc3)n2CCCN2CCCC2=O)cc1C | 18µM* | -12% | -51* | -23% | -2% | ?
CC(C)(C)c1ccc(S(=O)(=O)N2CCC(Oc3ccc(-n4cnnn4)cc3)CC2)cc1 | 10µM* | nt | nt | nt | nt | ?
O=C(C[C@@H]1C=C[C@@H](NC(=O)c2cccnc2)[C@@H](CO)O1)NCc1ccncn1 | 1% | 18% | -2 | 16% | nt | 10%
